# Data from PubChem BioAssay (NCATS).
# A number with no mark means an inactive call. Records with an inconclusive call do not appear. Calls of active or inactive are those of the source. Unless noted, calls follow the shape of the dose curve; as a rule, active = well fitted curve in the direction sought with a large enough effect; inconclusive = small, poorly fitted or top-dose-only effect, or another doubt; inactive = no such curve, though single readings can be large; an effect the other way counts as inactive or inconclusive.
# Tests used:
# [1] = biological target: Lysosomal acid glucosylceramidase (Homo sapiens) (UniProt P04062); assay: Glucocerebrosidase-p2 (AID 348; in the data active = potency below about 10 µM; also: potency is read from the fitted curve at half-maximal effect); details: purified GBA, blue fluorogenic substrate, 40 min
# Sequence of Lysosomal acid glucosylceramidase (Homo sapiens) (P04062 whole entry, looked up): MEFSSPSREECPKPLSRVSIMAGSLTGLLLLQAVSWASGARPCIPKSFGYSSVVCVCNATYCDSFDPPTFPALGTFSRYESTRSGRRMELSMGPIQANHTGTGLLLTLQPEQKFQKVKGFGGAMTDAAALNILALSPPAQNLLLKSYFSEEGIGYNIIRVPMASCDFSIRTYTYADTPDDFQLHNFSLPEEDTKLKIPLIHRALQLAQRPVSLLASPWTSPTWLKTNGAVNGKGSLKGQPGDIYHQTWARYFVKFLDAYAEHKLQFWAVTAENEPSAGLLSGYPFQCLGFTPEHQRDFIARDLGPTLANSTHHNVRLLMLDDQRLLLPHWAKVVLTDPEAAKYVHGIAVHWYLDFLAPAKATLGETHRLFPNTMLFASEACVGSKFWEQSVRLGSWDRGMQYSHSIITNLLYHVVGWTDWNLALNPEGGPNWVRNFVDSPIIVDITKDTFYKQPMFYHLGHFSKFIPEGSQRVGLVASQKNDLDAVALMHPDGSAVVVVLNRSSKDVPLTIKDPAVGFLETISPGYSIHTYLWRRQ
# Procedure, shortened: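 Compounds titrated from 0.6 nM upwards against 0.2 nM enzyme in pH 5.9 citric acid/KH2PO4, taurocholate, tween-20; blue fluorogenic substrate 80 uM, 40 min room temperature, stopped and read Ex 365/Em 440 for AC50.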
# [2] = AP1 Signaling Pathway (AID 357; active = well fitted curve in either direction with a large enough effect, not every such curve was filed as active;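 also: ME-180 reporter cells stimulated with EGF at its EC50 level; % is scaled to controls: 0 for no effect and ±100 for the full control effect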); details: ME-180 AP-1-bla reporter, EGF-induced, beta-lactamase ratio, 5 h; at 7.69 µM (top of the series) unless noted
# Procedure, shortened: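 Read-out was the 460nm/530nm emission ratio (excitation 405nm) after CCF4 loading for 2.5 hours at room temperature. Cells carried an AP-1-driven beta-lactamase reporter, were stimulated with EC50 EGF plus compound for 5 hours, and AC50 values came from titrations.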
# [3] = biological target: Cytochrome P450 1A2 (Homo sapiens) (UniProt P05177); assay: p450-cyp1a2 (AID 410; calls by dose curve; also: potency is read from the fitted curve at half-maximal effect;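 as to activity change, negative = inhibition: -100% = full effect of reference inhibitor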); details: recombinant CYP1A2, luciferin-ME demethylation, luminescence; series mostly up to 57 µM
# Sequence of Cytochrome P450 1A2 (Homo sapiens) (P05177 whole entry, looked up): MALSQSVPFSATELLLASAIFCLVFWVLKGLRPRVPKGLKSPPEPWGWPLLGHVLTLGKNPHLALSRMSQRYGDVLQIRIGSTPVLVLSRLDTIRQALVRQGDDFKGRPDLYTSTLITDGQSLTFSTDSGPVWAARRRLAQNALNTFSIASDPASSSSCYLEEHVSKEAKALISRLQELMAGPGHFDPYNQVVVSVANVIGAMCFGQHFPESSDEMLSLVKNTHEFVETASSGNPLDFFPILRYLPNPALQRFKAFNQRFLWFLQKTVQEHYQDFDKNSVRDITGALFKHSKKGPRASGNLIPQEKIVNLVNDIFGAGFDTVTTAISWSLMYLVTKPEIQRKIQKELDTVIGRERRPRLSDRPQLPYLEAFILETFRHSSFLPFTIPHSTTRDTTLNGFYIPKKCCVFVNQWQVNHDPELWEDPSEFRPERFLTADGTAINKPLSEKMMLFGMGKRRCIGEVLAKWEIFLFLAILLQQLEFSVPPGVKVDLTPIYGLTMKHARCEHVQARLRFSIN
# Procedure, shortened: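 Human CYP1A2 (20nM) demethylated Luciferin-ME at its Km (100uM) in 100mM KPO4. After 10 min compound preincubation, NADPH regeneration ran the reaction 60 min at room temperature. Luciferin was read by luminescence, normalized to 57 uM furafylline.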
# [4] = NFAT Signaling Pathway (AID 444; active = well fitted curve in either direction with a large enough effect, not every such curve was filed as active;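 also: carbachol stimulus at about its EC50 of 1 µM final; % is scaled to controls: 0 for no effect and ±100 for the full control effect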); details: Jurkat NFAT-bla M1, carbachol, beta-lactamase ratio, 5 h; at 7.69 µM (top of the series) unless noted
# Procedure, shortened: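 Jurkat cells with NFAT-driven β-lactamase reporter and co-expressed M1 receptor, stimulated with carbachol (final 1 uM, ~EC50), compound titration, 5 h at 37 °C. CCF4 loaded 1 h at RT; 460/530 nm ratio gave %activity and AC50.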
# [5] = Stat Signaling Pathway (AID 446; active = well fitted curve in either direction with a large enough effect, not every such curve was filed as active;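 also: ME-180 cervical cancer cells given 40 pM IL-6 alongside compound; SIE-controlled beta-lactamase reporter measured as 460/530 nm FRET emission ratio; % is scaled to controls: 0 for no effect and ±100 for the full control effect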); details: ME-180 SIE beta-lactamase reporter, IL-6 stimulated, 5 h; at 7.69 µM (top of the series) unless noted
# Procedure, shortened: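 Screening format detects activators and inhibitors alike: ME-180 SIE-bla cells stimulated at 40 pM IL-6 for 5 hrs with compound, then dual-emission beta-lactamase read at 405 nm excitation.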
# [6] = biological target: Glucocorticoid receptor (Homo sapiens) (UniProt P04150); assay: GR-GFP Redistribution (AID 450;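 active = compounds whose dose series gives a full or clear partial fitted curve of increased nuclear translocation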; also: potency is read from the fitted curve at half-maximal effect); details: U2OS GR-GFP nuclear translocation, laser cytometry, 2 h
# Sequence of Glucocorticoid receptor (Homo sapiens) (P04150 whole entry, looked up, the tested form may be a part): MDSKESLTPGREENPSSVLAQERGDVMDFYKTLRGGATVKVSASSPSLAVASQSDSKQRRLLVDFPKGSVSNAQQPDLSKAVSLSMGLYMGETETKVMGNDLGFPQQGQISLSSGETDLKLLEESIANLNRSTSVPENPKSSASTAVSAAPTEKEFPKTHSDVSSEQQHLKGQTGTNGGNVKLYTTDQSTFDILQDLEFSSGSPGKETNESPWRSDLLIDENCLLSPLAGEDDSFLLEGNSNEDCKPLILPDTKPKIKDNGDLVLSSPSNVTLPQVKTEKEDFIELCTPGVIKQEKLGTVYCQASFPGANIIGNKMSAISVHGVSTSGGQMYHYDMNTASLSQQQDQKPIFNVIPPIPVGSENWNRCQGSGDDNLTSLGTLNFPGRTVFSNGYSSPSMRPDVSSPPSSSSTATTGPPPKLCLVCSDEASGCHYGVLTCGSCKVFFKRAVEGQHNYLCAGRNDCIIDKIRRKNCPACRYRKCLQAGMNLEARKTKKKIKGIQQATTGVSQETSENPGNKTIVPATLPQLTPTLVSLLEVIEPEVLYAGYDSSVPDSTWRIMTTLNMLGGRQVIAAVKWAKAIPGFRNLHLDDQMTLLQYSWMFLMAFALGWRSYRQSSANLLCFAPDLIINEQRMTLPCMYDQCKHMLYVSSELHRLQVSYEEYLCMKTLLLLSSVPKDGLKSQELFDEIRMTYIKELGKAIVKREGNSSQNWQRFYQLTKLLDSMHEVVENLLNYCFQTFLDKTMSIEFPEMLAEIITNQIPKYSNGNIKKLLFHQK
# [7] = biological target: Glucocorticoid receptor (Homo sapiens) (UniProt P04150); assay: GR-EFC Redistribution (AID 451; calls by dose curve; also: potency is read from the fitted curve at half-maximal effect); details: CHO-K1 GR-EFC translocation, beta-gal luminescence, 2 h
# Procedure, shortened: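 CHO-K1 cells expressing nuclear EA and GR-ED fragments of b-gal; compounds titrated up to 46 uM final, 2 h at 37 C. GR nuclear translocation read as complemented b-gal luminescence after 1 h RT detection.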
# [8] = biological target: Mitogen-activated protein kinase 10 (Mus musculus) (UniProt Q61831); assay: JNK3 AlphaScreen Assay (AID 530; active = well fitted curve in either direction with a large enough effect, not every such curve was filed as active;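 also: kinase came from lysate of stimulated human HepG2 cells; signal reports phosphorylation of biotinylated GST-cJun 1-79 at Ser73 with 10 µM ATP; % is scaled to controls: 0 for no effect and ±100 for the full control effect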); details: JNK3 lysate, c-Jun phosphorylation; series mostly up to 57.1 µM
# Procedure, shortened: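 qHTS format: compounds tested as titrations against IL-1beta/TNF-alpha-activated HepG2 lysate JNK3 with biotin-GST-cJun substrate and 10 uM ATP at room temperature. Loss of anti-phospho-cJun AlphaScreen signal indicates inhibition.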
# [9] = biological target: 3',5'-cyclic-AMP phosphodiesterase 4B (Homo sapiens) (UniProt Q07343); assay: qHTS Assay for Inhibitors of PDE-IV (AID 607; active = well fitted activation curve with a large enough effect in the main read-out, with a control signal flat, not every such curve was filed as active; also: % of control where 0% means no effect); details: HEK293 ACTOne CNG channel cells, membrane potential fluorescence; series mostly up to 22.9 µM
# Sequence of 3',5'-cyclic-AMP phosphodiesterase 4B (Homo sapiens) (Q07343 whole entry, looked up): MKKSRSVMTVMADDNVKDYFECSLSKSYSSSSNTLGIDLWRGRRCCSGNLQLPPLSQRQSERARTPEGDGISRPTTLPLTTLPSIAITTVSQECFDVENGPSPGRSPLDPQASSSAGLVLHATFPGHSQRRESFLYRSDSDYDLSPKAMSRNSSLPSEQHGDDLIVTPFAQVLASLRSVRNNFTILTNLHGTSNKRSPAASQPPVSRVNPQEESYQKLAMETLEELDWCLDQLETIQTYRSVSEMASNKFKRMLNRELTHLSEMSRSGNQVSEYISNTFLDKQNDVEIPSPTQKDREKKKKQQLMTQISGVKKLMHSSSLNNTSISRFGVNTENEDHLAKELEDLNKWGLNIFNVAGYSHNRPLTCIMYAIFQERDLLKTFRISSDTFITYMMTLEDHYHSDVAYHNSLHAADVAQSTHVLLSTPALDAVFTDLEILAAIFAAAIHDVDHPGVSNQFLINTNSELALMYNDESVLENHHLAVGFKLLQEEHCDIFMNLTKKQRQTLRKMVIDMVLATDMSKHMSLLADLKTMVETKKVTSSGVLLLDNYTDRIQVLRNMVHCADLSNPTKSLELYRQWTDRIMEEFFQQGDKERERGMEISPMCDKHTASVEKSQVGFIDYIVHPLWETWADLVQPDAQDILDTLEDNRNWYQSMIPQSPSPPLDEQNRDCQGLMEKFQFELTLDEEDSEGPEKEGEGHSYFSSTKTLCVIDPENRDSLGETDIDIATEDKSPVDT
# Procedure, shortened: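 The readout is membrane depolarisation from a cAMP-sensing CNG channel, detected with a potential dye at ex 535/em 590. Cells were HEK293-derived (endogenous PDE-IV) at 1000 cells/well, titrated up to 22.9 uM final.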
# [10] = biological target: Cytochrome P450 3A4 (Homo sapiens) (UniProt P08684); assay: qHTS Assay for Inhibitors and Substrates of Cytochrome P450 3A4 (AID 884); details: recombinant CYP3A4, Luciferin-PPXE luminescence; series mostly up to 57.1 µM; also: potency is read from the fitted curve at half-maximal effect; nearly all actives have a fitted effect of over 50% in size
# Sequence of Cytochrome P450 3A4 (Homo sapiens) (P08684 whole entry, looked up): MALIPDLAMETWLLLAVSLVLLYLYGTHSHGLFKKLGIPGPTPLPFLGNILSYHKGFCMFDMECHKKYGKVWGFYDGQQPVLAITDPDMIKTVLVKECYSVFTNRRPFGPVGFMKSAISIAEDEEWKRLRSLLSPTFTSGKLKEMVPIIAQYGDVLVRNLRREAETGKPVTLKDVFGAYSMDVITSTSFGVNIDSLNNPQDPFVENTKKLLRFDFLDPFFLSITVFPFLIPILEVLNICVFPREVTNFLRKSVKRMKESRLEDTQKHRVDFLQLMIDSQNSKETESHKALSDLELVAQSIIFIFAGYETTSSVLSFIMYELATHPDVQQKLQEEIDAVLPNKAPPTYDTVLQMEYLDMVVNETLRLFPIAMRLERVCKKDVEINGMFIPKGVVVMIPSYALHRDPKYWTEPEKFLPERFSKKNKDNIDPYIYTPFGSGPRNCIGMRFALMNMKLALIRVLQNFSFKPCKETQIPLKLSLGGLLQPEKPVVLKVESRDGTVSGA
# Procedure, shortened: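 20 nM human CYP3A4 with 25 uM Luciferin-PPXE (at KM) in 200 mM KPO4, preincubated 10 min with compound; NADPH regeneration started a 60 min RT reaction. Luciferin detected by luminescence, normalized to 57 uM ketoconazole as full inhibition.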
# [11] = biological target: Cytochrome P450 3A4 (Homo sapiens) (UniProt P08684); assay: qHTS Assay for Activators of Cytochrome P450 3A4 (AID 885); details: recombinant CYP3A4, Luciferin-PPXE luminescence, 60 min; series mostly up to 57.1 µM; also: nearly all actives have a fitted effect of over 65% in size
# Procedure, shortened: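 Steps: enzyme/substrate mix dispensed; compound added, 10 min RT; NADPH regeneration solution added, 60 min RT; luciferin detection buffer stops reaction; 20 min later luminescence measured.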
# [12] = biological target: Dual specificity protein kinase CLK4 (Homo sapiens) (UniProt Q9HAZ1); assay: qHTS Assay for Inhibitors of CDC-like Kinase 4 (Kinase-Glo Assay) (AID 1770); details: recombinant Clk4, Kinase-Glo ATP depletion luminescence; series mostly up to 66.7 µM; also: nearly all actives have a fitted effect of over 65% in size; also: potency is read from the fitted curve at half-maximal effect
# Sequence of Dual specificity protein kinase CLK4 (Homo sapiens) (Q9HAZ1 whole entry, looked up): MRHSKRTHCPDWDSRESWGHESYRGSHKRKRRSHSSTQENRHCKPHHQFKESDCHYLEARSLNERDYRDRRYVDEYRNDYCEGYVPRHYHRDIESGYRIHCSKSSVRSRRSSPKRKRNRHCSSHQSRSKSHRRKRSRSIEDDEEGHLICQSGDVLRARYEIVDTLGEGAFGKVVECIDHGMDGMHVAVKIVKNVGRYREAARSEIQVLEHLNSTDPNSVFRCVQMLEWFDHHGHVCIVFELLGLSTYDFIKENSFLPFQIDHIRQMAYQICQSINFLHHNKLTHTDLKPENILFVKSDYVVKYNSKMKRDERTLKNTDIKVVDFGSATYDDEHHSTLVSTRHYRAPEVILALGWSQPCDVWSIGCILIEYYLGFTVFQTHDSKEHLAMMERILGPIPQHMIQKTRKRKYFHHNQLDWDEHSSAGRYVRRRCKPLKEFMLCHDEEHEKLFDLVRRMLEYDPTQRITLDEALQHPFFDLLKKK
# Procedure, shortened: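 Clk4 25 nM, RS peptide 100 uM, ATP 1 uM, pH 7.5 Tris, 10 mM MgCl2, 2.5 mM DTT; 4.5 h RT; ATP depletion read by Kinase-Glo luminescence.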
# [13] = biological target: Dual specificity protein kinase CLK4 (Homo sapiens) (UniProt Q9HAZ1); assay: qHTS Assay for Inhibitors of CDC-like Kinase 4 (ADP-Glo Assay) (AID 1771); details: recombinant CLK4, ADP-Glo luminescence; series mostly up to 80 µM; also: nearly all actives have a fitted effect of over 70% in size; also: potency is read from the fitted curve at half-maximal effect
# Procedure, shortened: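 Clk4 (25 nM) was incubated 1 hr at room temperature with 100 uM RS repeat peptide and 1 uM ATP in buffer with 2 mM MgCl2, 0.5 mM EGTA, 2.5 mM DTT. ADP formed was quantified by ADP-Glo luminescence.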
# [14] = biological target: Ubiquitin carboxyl-terminal hydrolase 1 (Homo sapiens) (UniProt O94782); assay: Inhibitors of USP1/UAF1: Pilot qHTS (AID 504865); details: purified USP1/UAF1, Ub-rhodamine cleavage fluorescence; series mostly up to 54.9 µM;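 also: rhodamine fluorescence freed from ubiquitin-rhodamine substrate followed over time; top concentration of the series differs between compounds; % is scaled to controls: 0 for no effect and ±100 for the full control effect; nearly all actives have a fitted effect of over 35% in size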
# Sequence of Ubiquitin carboxyl-terminal hydrolase 1 (Homo sapiens) (O94782 whole entry, looked up): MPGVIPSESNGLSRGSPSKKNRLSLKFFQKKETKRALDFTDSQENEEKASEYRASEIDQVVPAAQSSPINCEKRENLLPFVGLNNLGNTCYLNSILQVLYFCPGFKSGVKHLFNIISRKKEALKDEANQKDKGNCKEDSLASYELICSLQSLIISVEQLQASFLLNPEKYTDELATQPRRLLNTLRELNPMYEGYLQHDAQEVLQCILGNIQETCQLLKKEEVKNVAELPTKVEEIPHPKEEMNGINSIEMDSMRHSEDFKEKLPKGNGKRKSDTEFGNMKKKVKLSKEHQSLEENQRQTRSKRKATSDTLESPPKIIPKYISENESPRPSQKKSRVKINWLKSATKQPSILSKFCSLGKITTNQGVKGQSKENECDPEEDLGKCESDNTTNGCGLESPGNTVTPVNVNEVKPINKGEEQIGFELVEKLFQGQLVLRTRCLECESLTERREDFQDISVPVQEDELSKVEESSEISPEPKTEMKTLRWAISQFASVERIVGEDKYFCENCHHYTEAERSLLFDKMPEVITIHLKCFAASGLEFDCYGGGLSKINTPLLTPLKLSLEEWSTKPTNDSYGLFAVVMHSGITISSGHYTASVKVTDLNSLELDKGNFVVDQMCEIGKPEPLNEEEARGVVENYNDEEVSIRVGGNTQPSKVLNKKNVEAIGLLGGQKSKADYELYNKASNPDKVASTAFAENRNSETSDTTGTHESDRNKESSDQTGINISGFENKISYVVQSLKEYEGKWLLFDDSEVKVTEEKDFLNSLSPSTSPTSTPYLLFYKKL
# Procedure, shortened: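 Enzyme-free wells gave the negative control, while test wells held 1nM USP1/UAF1 preincubated with compound for 15 min at room temperature. Ub-Rho at 150nM final started the reaction, and fluorescence at 480/540 nm was recorded kinetically.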
# [15] = Primary qHTS for small molecule stabilizers of the endoplasmic reticulum resident proteome: Secreted ER Calcium Modulated Protein (SERCaMP) assay (AID 1508630); details: SH-SY5Y GLuc-SERCaMP (Gaussia luciferase released on ER calcium loss) secretion, thapsigargin, luminescence; series mostly up to 38.4 µM; also: % is scaled to controls: 0 for no effect and ±100 for the full control effect
# Procedure, shortened: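 GLuc-SERCaMP-expressing SH-SY5Y cells, pretreated 16 h with compound, are challenged with thapsigargin to empty ER calcium stores; after 4 h, coelenterazine is added directly to the medium and luminescence is imaged.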
# [16] = qHTS Assay for Identification of Small Molecule Agonists for Hypoxia Response Element Signaling Pathway (AID 914; active = well fitted activation curve with a large enough effect in the signal ratio, with a control signal flat, not every such curve was filed as active; the % refers to the signal ratio; also: potency is read from the fitted curve at half-maximal effect; as to activation: % of control where 0% means no effect); details: ME-180 (cervical carcinoma) HRE-bla reporter, beta-lactamase ratio, CoCl2, 17 h; activation: active compounds read high
# Procedure, shortened: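 Read-out: CCF4 FRET ratio of 460nm to 530nm emission (excitation 405nm) after 2.5 hours at room temperature, taken from HRE-bla ME-180 cells that had been exposed to compound and EC50 CoCl2 for 17 hours.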
# [17] = biological target: Dual specificity protein kinase CLK4 (Homo sapiens) (UniProt Q9HAZ1); assay: qHTS Assay for Inhibitors of CDC-like Kinase 4 (ADP-FP Assay) (AID 1795); details: Transcreener ADP fluorescence polarization; series mostly up to 50 µM;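 also: recombinant human CLK4 phosphorylating RS repeat peptide at 1 µM ATP; % is scaled to controls: 0 for no effect and ±100 for the full control effect; nearly all actives have a fitted effect of over 60% in size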
# Procedure, shortened: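 Kinase activity was followed as ADP output, converted from fluorescence polarization with a calibration curve. Reactions ran one hour at low ATP (1 uM) with RS peptide substrate.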
# [18] = biological target: Cytochrome P450 2C9 (Homo sapiens) (UniProt P11712); assay: qHTS Assay for Inhibitors and Substrates of Cytochrome P450 2C9 (AID 883); details: recombinant CYP2C9, luciferin-H luminescence, 60 min; series mostly up to 57.1 µM; also: % is scaled to controls: 0 for no effect and ±100 for the full control effect; nearly all actives have a fitted effect of over 60% in size
# Procedure, shortened: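 10nM CYP2C9 + 100uM Luciferin-H (=KM), 25mM KPO4; cpd 10 min 37C; NADPH regen, 60 min 37C; stop/detect with P450 Glo-Buffer 20 min; luminescence. Norm. to 57uM sulphaphenazole as full inhibition.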
# [19] = biological target: Cytochrome P450 2D6 (Homo sapiens) (UniProt P10635); assay: qHTS Assay for Inhibitors and Substrates of Cytochrome P450 2D6 (AID 891); details: recombinant CYP2D6, luciferin-ME EGE luminescence; series mostly up to 57.1 µM; also: potency is read from the fitted curve at half-maximal effect; nearly all actives have a fitted effect of over 60% in size
# Sequence of Cytochrome P450 2D6 (Homo sapiens) (P10635 whole entry, looked up): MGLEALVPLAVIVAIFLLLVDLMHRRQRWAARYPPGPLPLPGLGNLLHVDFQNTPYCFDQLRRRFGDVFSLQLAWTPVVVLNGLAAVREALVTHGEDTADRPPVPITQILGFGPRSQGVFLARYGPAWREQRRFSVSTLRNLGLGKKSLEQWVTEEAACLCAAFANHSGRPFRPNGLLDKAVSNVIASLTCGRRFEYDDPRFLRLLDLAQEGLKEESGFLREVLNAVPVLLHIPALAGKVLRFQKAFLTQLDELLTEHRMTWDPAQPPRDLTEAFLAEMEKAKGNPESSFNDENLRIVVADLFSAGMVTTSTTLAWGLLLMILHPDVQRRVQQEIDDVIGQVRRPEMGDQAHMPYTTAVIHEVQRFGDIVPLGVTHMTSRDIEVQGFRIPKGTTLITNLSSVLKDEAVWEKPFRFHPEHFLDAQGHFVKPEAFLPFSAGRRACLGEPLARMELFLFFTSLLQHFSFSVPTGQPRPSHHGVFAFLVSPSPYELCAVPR
# Procedure, shortened: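 Human CYP2D6 (5 nM) with 30 uM Luciferin-ME EGE (at Km) in 100 mM KPO4, compound preincubated 10 min, then NADPH regeneration system for 60 min at room temperature. Luciferin read by luminescence; normalized to 1.43 uM quinidine.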
# [20] = biological target: Cytochrome P450 2C19 (Homo sapiens) (UniProt P33261); assay: qHTS Assay for Inhibitors and Substrates of Cytochrome P450 2C19 (AID 899); details: recombinant CYP2C19, luciferin-H EGE luminescence; series mostly up to 57.1 µM; also: potency is read from the fitted curve at half-maximal effect; nearly all actives have a fitted effect of over 60% in size
# Procedure, shortened: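 Luminescent read-out of luciferin formed from Luciferin-H EGE (10uM, equal to KM). Enzyme 5nM in 50mM KPO4; compound added, 10 min at 37C, then NADPH regenerating system for 60 min at 37C. Full inhibition defined by 57uM ketoconazole.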
structure (smiles),measurement,setting,value
Cc1cnc(CNc2ncncc2-c2ccc3c(c2)OCO3)cn1,Potency,[1],> 11.4 µM
same,"activity change, negative = inhibition",[2],-10.4%
same,Potency,[3],2 µM (active)
same,"activity change, negative = inhibition",[4],-2.24%
same,"activity, negative = inhibition",[5],4.5%
same,Potency,[6],> 46 µM
same,Potency,[7],> 46 µM
same,Potency,[8],inactive
same,Potency,[9],inactive
same,Potency,[10],1.58 µM (active)
same,Potency,[11],inactive
same,Potency,[12],14.1 µM (active)
same,Potency,[13],15.8 µM (active)
same,Potency,[14],inactive
same,outcome,[15],inactive
CNc1nc(-c2cccc(NS(C)(=O)=O)c2)nc2ccccc12,Potency,[1],> 11.4 µM
same,"activity change, negative = inhibition",[2],-8.82%
same,Potency,[3],0.398 µM (active)
same,"activity change, negative = inhibition",[4],6.53%
same,"activity, negative = inhibition",[5],-10.2%
same,Potency,[6],> 46 µM
same,Potency,[7],> 46 µM
same,Potency,[8],inactive
same,Potency,[9],inactive
same,Potency,[11],inactive
same,Potency,[12],14.1 µM (active)
same,Potency,[13],22.4 µM (active)
same,Potency,[14],inactive
same,outcome,[15],inactive
c1cncc(-c2ccc3ncnc(NCCN4CCOCC4)c3c2)c1,Potency,[1],> 11.4 µM
same,"activity change, negative = inhibition",[2],-1.94%
same,Potency,[3],1 µM (active)
same,"activity change, negative = inhibition",[4],26%
same,"activity, negative = inhibition",[5],2.95%
same,Potency,[6],> 46 µM
same,Potency,[7],> 46 µM
same,Potency,[8],inactive
same,Potency,[9],inactive
same,Potency,[11],inactive
same,Potency,[12],15.8 µM (active)
same,Potency,[13],17.8 µM (active)
same,Potency,[14],inactive
same,outcome,[15],inactive
CN(C)c1ncc2nc(-c3cc(F)cc(F)c3)c(=O)n(CCc3ccccc3)c2n1,Potency,[3],inactive
same,Potency,[6],> 9.22 µM
same,Potency,[7],> 46 µM
same,Potency,[9],inactive
same,Potency,[16],2.51 µM (active)
same,Potency,[12],inactive
same,Potency,[13],inactive
same,Potency,[17],inactive
same,Potency,[14],inactive
same,outcome,[15],inactive
CC(=O)NCCNc1nc(-c2ccccc2C)nc2ccccc12,Potency,[1],> 11.4 µM
same,"activity change, negative = inhibition",[2],7.34%
same,Potency,[3],6.31 µM (active)
same,"activity change, negative = inhibition",[4],-9.21%
same,"activity, negative = inhibition",[5],7.37%
same,Potency,[6],> 46 µM
same,Potency,[7],> 46 µM
same,Potency,[8],inactive
same,"activity change, negative = inhibition",[18],46.4% [at 2.29 µM]
same,Potency,[10],5.01 µM (active)
same,Potency,[11],inactive
same,Potency,[19],5.01 µM (active)
same,activation,[16],-1%
same,Potency,[12],22.4 µM (active)
same,Potency,[13],15.8 µM (active)
same,Potency,[14],inactive
same,outcome,[15],inactive
COc1ccc(CNc2ncncc2-c2cccc(C#N)c2)c(OC)c1,Potency,[1],> 11.4 µM
same,"activity change, negative = inhibition",[2],-5.26%
same,Potency,[3],7.94 µM (active)
same,"activity change, negative = inhibition",[4],13.9%
same,"activity, negative = inhibition",[5],8.97%
same,Potency,[6],> 46 µM
same,Potency,[7],> 46 µM
same,Potency,[8],inactive
same,Potency,[11],inactive
same,Potency,[19],5.01 µM (active)
same,Potency,[20],5.01 µM (active)
same,Potency,[12],28.2 µM (active)
same,Potency,[13],35.5 µM (active)
same,Potency,[14],inactive
same,outcome,[15],inactive
